Source: PubChem BioAssay
CYP2C19 inh: human CYP2C19 inhibition. P33261. hit rate 21% among 96,000. inhibition, % at 5 µM. CYP2C19 Supersomes, luciferin-H EGE luminescence, 30 min;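 active = CYP2C19 inhibition above a set limit at 5 µM in the primary screen, cut at about 50% in these data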;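 note: plate controls were negative control wells for no effect and 2.5 mM tranylcypromine positive control for full effect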
CYP2C9 inh: blocks human cytochrome P450 2C9; P11712; CYP2C9 Supersomes, luciferin-H conversion, luminescence; inhibition, % at 5 µM; hit rate 20% among 96,000; AID 777;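 active = blocking of liver enzyme CYP2C9 beyond about 50% at 5 µM, limit read from the data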
Target sequence (P11712 whole entry, looked up): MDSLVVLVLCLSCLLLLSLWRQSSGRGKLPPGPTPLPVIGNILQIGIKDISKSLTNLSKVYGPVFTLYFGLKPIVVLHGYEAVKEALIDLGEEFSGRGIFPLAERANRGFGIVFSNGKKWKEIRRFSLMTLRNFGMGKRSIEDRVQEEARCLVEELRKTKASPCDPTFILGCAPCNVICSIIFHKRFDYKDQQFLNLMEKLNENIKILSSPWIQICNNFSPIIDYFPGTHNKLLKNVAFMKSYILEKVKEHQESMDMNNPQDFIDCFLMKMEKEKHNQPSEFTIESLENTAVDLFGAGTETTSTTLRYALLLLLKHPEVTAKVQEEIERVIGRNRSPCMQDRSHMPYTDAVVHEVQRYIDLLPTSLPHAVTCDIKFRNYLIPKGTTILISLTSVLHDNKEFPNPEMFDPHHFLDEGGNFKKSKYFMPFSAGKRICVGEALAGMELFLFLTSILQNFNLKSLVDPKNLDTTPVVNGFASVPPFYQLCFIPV
CYP2C19 act: increases human CYP2C19 enzyme activity; 96,000 tested, under 10 active; activation factor at 5 µM; recombinant CYP2C19, luciferin-H EGE luminescence; hits give high values; 0 = fully inhibited enzyme, 1 = untreated enzyme;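 active = activation factor of at least 2 at 5 µM in the primary screen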;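 note: 0 = wells with 2.5 mM tranylcypromine and 1 = vehicle-only wells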
CYP2C9 activ: increases human cytochrome P450 2C9 activity | AID 1024 | recombinant CYP2C9, luciferin-H conversion, luminescence; hits give high values; factor 1 = untreated enzyme, 0 = blocked | activation factor at 5 µM | hit rate 1.4% among 96,000;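 active = activation factor of 2 or more for CYP2C9 at a 5 µM dose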;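 note: 0 = sulfaphenazole-blocked wells and 1 = vehicle-only wells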
PostGolgi ctrl: inhibits growth of the yeast control strain. efflux-deficient yeast background strain, growth absorbance A615, 16 h. inhibition, % at 10 µM. hit rate 5% among 98,000. AID 738
PostGolgi yeast: growth inhibition of a yeast mutant, post-Golgi transport screen | inhibition, % at 10 µM | post-Golgi transport phenotypic cell assay | hit rate 0.9% among 98,000;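 note: yeast cells grown in 1536-well plates; yeast grown about 18 h at 30C before absorbance read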
The depositor's hits bear a star. Most compounds without a hit are left out; they make up all but 32% or so of the library. Cut-off read from the data, not from the text of the source, unless noted: active = inhibition above about 30%; inactive = the rest.

How did O=C(Oc1ccc(-c2cnc3ccccc3n2)cc1)c1ccc(Br)o1 do in these assays?
CYP2C19 inh: 58.5*; CYP2C9 inh: 20.0; CYP2C19 act: 0.4; CYP2C9 activ: 0.8; PostGolgi ctrl: 5.9; PostGolgi yeast: -12.0

What do the screens show for `COc1ccccc1NCCC(=O)OCC(=O)NCc1ccco1`?
CYP2C19 inh: 23.4; CYP2C9 inh: -10.1; CYP2C19 act: 0.8; CYP2C9 activ: 1.1; PostGolgi ctrl: -2.7; PostGolgi yeast: -2.6

How did O=C1c2ccccc2C(=O)N1Cc1nc(-c2ccncc2)no1 do in these assays?
CYP2C19 inh: 92.2*; CYP2C9 inh: 84.1*; CYP2C19 act: 0.1; CYP2C9 activ: 0.2; PostGolgi ctrl: 9.9; PostGolgi yeast: 1.6

How did COc1cccc(C2C(=O)N(C3CCCCC3)CC(=O)N2Cc2ccc(F)cc2)c1 (stereo not drawn) do in these assays?
CYP2C19 inh: 46.7; CYP2C9 inh: 46.0; CYP2C19 act: 0.5; CYP2C9 activ: 0.5; PostGolgi ctrl: 5.9; PostGolgi yeast: -10.3

Results for Cc1cnc(NC(=O)CSc2ccc(Cl)cc2)s1 ?
CYP2C19 inh: 68.8*; CYP2C9 inh: 48.9; CYP2C19 act: 0.3; CYP2C9 activ: 0.5; PostGolgi ctrl: 19.7; PostGolgi yeast: 5.2

What do the screens show for `C/C=C/c1c(F)c(F)c(Oc2ccc(C(=O)O)cc2)c(F)c1F`?
CYP2C19 inh: 0.7; CYP2C9 inh: 81.0*; CYP2C19 act: 1; CYP2C9 activ: 0.2; PostGolgi ctrl: 15.9; PostGolgi yeast: 1.5

How did CCC1CCCCN1C(=O)Cn1c(C(=O)OC)cc2ccsc21 (stereo not drawn) do in these assays?
CYP2C19 inh: 52.6*; CYP2C9 inh: 37.8; CYP2C19 act: 0.5; CYP2C9 activ: 0.6; PostGolgi ctrl: 15.9; PostGolgi yeast: -8.3

How did Cc1cccc(-n2nc(C)cc2N)c1 do in these assays?
CYP2C19 inh: -6.5; CYP2C9 inh: -12.7; CYP2C19 act: 1.1; CYP2C9 activ: 1.1; PostGolgi ctrl: 5.2; PostGolgi yeast: 3.7

Results for CCC(=O)Nc1ccc2c(c1)C(=O)N(C1CCCCC1)C2=O ?
CYP2C19 inh: -2.1; CYP2C9 inh: 53.4*; CYP2C19 act: 1; CYP2C9 activ: 0.5; PostGolgi ctrl: 25.0; PostGolgi yeast: 10.6

What do the screens show for `COC(=O)c1ccc2c(c1O)C(=O)c1ccccc1C2=O`?
CYP2C19 inh: 59.5*; CYP2C9 inh: 40.6; CYP2C19 act: 0.4; CYP2C9 activ: 0.6; PostGolgi ctrl: 82.7*; PostGolgi yeast: 105.5*

What do the screens show for `Cc1cc(C)c2c(N)c(S(=O)(=O)Cc3ccccc3)sc2n1`?
CYP2C19 inh: 99.1*; CYP2C9 inh: -196.6; CYP2C19 act: 0; CYP2C9 activ: 3*; PostGolgi ctrl: -2.5; PostGolgi yeast: -2.8

Results for COc1ccc(-n2c(=O)cc(N3CCN(c4ccccc4OC)CC3)[nH]c2=O)cc1 ?
CYP2C19 inh: -18.0; CYP2C9 inh: -18.9; CYP2C19 act: 1.2; CYP2C9 activ: 1.2; PostGolgi ctrl: 7.0; PostGolgi yeast: -5.2

Results for COc1ccc(C2CC(=O)C3=C(C2)NC(C)=C(C#N)C3c2ccc(N(C)C)cc2)cc1 (stereo not drawn) ?
CYP2C19 inh: 64.3*; CYP2C9 inh: 87.4*; CYP2C19 act: 0.4; CYP2C9 activ: 0.1; PostGolgi ctrl: 2.4; PostGolgi yeast: -22.0

How did CC1CCN(S(=O)(=O)c2ccc3c(c2)oc(=O)n3CC(=O)N2c3ccccc3CC2C)CC1 (stereo not drawn) do in these assays?
CYP2C19 inh: 46.3; CYP2C9 inh: 42.3; CYP2C19 act: 0.5; CYP2C9 activ: 0.6; PostGolgi ctrl: 4.2; PostGolgi yeast: -7.1

How did COC(=O)C1=C(C)NC(C)=C(C(=O)OC)C1c1ccc2ccccc2n1 do in these assays?
CYP2C19 inh: 76.7*; CYP2C9 inh: 50.2*; CYP2C19 act: 0.2; CYP2C9 activ: 0.5; PostGolgi ctrl: 26.7; PostGolgi yeast: -2.3

Results for O=C(CSc1nc2ccccc2s1)N1CCOCC1 ?
CYP2C19 inh: 78.3*; CYP2C9 inh: 25.9; CYP2C19 act: 0.2; CYP2C9 activ: 0.7; PostGolgi ctrl: 4.4; PostGolgi yeast: -4.0

Results for COc1cc(/C=N/n2c(SC)nnc(C(C)(C)C)c2=O)ccc1O ?
CYP2C19 inh: 31.3; CYP2C9 inh: 38.2; CYP2C19 act: 0.7; CYP2C9 activ: 0.6; PostGolgi ctrl: -3.0; PostGolgi yeast: -8.6

Results for COCCn1c(SCCCC(=O)c2ccc(Br)cc2)nnc1-c1ccncc1 ?
CYP2C19 inh: 93.8*; CYP2C9 inh: 84.6*; CYP2C19 act: 0.1; CYP2C9 activ: 0.2; PostGolgi ctrl: 36.4*; PostGolgi yeast: -10.2

What do the screens show for `CC(C(=O)Nc1ccc2c(c1)OCCO2)N1CCN(C(=O)c2ccco2)CC1` (stereo not drawn)?
CYP2C19 inh: -8.5; CYP2C9 inh: 10.3; CYP2C19 act: 1.1; CYP2C9 activ: 0.9; PostGolgi ctrl: 2.2; PostGolgi yeast: 2.5

How did NC(=O)c1ccsc1NC(=O)CSc1nnc(C2CC2)n1Cc1ccccc1 do in these assays?
CYP2C19 inh: 26.9; CYP2C9 inh: 26.8; CYP2C19 act: 0.7; CYP2C9 activ: 0.7; PostGolgi ctrl: 4.9; PostGolgi yeast: -2.5

How did Cc1onc(-c2ccccc2Cl)c1C(=O)Nc1nn[nH]n1 do in these assays?
CYP2C19 inh: 9.2; CYP2C9 inh: 4.8; CYP2C19 act: 0.9; CYP2C9 activ: 1; PostGolgi ctrl: -7.4; PostGolgi yeast: 7.9

What do the screens show for `COc1ccccc1NC(=O)CC1C(=O)NCCN1C(=O)Nc1ccccc1` (stereo not drawn)?
CYP2C19 inh: 6.2; CYP2C9 inh: 11.4; CYP2C19 act: 0.9; CYP2C9 activ: 0.9; PostGolgi ctrl: 2.7; PostGolgi yeast: -8.3

How did Cc1ccc(-c2nc3ccccc3s2)cc1S(=O)(=O)N1CCCC1 do in these assays?
CYP2C19 inh: 69.2*; CYP2C9 inh: 93.4*; CYP2C19 act: 0.3; CYP2C9 activ: 0.1; PostGolgi ctrl: 30.8*; PostGolgi yeast: 28.4

How did O=C(O)c1ccc(CNCc2cccc(Cl)c2Cl)cc1 do in these assays?
CYP2C19 inh: 9.0; CYP2C9 inh: -7.5; CYP2C19 act: 0.9; CYP2C9 activ: 1.1; PostGolgi ctrl: 15.0; PostGolgi yeast: -0.6

Results for c1ccc(N2CCN(c3ccccc3)C2c2ccncc2)cc1 ?
CYP2C19 inh: 86.7*; CYP2C9 inh: 89.7*; CYP2C19 act: 0.1; CYP2C9 activ: 0.1; PostGolgi ctrl: 30.8*; PostGolgi yeast: 7.0

How did COc1ccc(NC(=O)CN2CCN(CC(=O)Nc3ccc(OC)c(OC)c3)CC2)cc1 do in these assays?
CYP2C19 inh: 11.0; CYP2C9 inh: -7.5; CYP2C19 act: 0.9; CYP2C9 activ: 1.1; PostGolgi ctrl: 3.0; PostGolgi yeast: -9.5

How did CC(C)C(NC(=O)CSc1ccc(Cl)cc1)C(C)C do in these assays?
CYP2C19 inh: 100.0*; CYP2C9 inh: 65.9*; CYP2C19 act: 0; CYP2C9 activ: 0.3; PostGolgi ctrl: -0.2; PostGolgi yeast: -5.7

How did Cc1ccc(S(=O)(=O)Cn2nnnc2C(c2ccc(F)cc2)N2CCCCC2)cc1 (stereo not drawn) do in these assays?
CYP2C19 inh: 6.1; CYP2C9 inh: 2.5; CYP2C19 act: 0.9; CYP2C9 activ: 1; PostGolgi ctrl: 14.9; PostGolgi yeast: 3.7
